According to PubChem BioAssay (Tox21):
Inconclusive results are not listed. Unmarked numbers belong to inactive results. Activity calls are given as the source filed them. Calls come from the whole dose curve.
% is set by controls: 0 for no effect and ±100 for the full control effect; potency is the fitted concentration of half-maximal effect.

Each molecule was assayed against Progesterone receptor (Homo sapiens) (UniProt P06401) (assay: qHTS assay to identify small molecule agonists of the progesterone receptor (PR) signaling pathway (AID 1346784; note: nearly all actives have a fitted effect of over 30% in size)). Conditions: PR-UAS-bla HEK293T, beta-lactamase FRET ratio, 16 h; series mostly up to 92.4 µM; activation: at the top concentration.
Progesterone receptor (Homo sapiens), sequence (P06401 whole entry, looked up): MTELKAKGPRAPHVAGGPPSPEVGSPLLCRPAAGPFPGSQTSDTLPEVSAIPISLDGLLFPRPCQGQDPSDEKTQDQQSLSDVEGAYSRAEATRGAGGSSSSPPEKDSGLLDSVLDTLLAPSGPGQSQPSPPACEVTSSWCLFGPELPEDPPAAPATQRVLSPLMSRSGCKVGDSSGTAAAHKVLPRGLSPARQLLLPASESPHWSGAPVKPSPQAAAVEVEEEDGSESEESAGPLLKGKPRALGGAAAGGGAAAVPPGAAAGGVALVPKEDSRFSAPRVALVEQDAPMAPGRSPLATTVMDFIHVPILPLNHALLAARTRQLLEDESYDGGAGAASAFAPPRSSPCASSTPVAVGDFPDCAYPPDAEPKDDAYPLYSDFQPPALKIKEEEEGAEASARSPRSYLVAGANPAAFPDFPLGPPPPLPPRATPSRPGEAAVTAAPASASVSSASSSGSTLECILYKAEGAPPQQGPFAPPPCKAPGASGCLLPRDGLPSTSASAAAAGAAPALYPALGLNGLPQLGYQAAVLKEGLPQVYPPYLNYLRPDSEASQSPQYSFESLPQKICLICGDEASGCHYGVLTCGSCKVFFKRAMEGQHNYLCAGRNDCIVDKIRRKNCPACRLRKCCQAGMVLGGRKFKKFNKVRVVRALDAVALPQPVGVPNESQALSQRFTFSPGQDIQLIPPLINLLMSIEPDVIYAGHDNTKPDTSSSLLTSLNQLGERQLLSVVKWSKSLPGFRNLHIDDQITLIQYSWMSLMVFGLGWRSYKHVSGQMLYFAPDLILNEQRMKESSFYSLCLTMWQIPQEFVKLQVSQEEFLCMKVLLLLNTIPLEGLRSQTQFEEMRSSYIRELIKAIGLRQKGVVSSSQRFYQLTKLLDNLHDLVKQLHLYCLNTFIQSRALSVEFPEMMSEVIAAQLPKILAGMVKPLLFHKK
In short: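 Beta-lactamase reporter read-out: after 16 hr compound treatment at 37C and a further 2 hr at room temperature with LiveBLAzer B/G FRET substrate, fluorescence was measured in PR-UAS-bla HEK 293T cells grown in 2% charcoal-stripped serum.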
With `CN1CCC[C@@H]1CCO[C@](C)(c1ccccc1)c1ccc(Cl)cc1` the “activation” value was -5.13% [at 42.5 µM].
`COCCOc1cc2cc(C(=O)NC3CCN(C(C)C)CC3)n(CC(=O)Nc3ccc(Cl)cn3)c2cn1` was tested, and the “activation” value was 1.74%.
For `CCC(CC)C(C)CCOC(C)=O` (configuration not stated), the “activation” value was 0.436%.
For `CC(CCc1ccccc1)NCC(O)c1ccc(O)c(C(N)=O)c1` (configuration not stated), the “activation” value was -7.78%.
In the case of `CCc1cccc(CC)c1NC(=O)CN(CC(=O)O)CC(=O)O`, the “activation” value is reported as -0.973% [at 42.5 µM].
Molecule `CC(C)(C)CC(C)(C)c1ccc(Nc2ccc(C(C)(C)CC(C)(C)C)cc2)cc1` has an activation of -0.254% [at 8.39 µM].
In the case of `O=C(O)c1ccc2cc(C(=O)O)ccc2c1`, the “activation” value is reported as 3.44%.
In the case of `Sc1nc2ccccc2s1`, the “activation” value is reported as 2%.
In the case of `C#C[C@]1(O)CC[C@H]2[C@@H]3[C@H](C)CC4=C(CCC(=O)C4)[C@H]3CC[C@@]21C`, the Potency is reported as 18.8 nM (active).
With `CCCC1CCC(=O)CC1` the “activation” value was 0.886%.
For `CCCC(=O)OC(C)(C)Cc1ccccc1`, the “activation” value was 0.244%.
For `O=C1c2ccccc2C(=O)N1SC1CCCCC1`, the Potency was “inactive”.
In the case of `Cc1nc(-c2ccc(Cl)cc2)oc1COC(C)(C)C(=O)O`, the “activation” value is reported as -3.46% [at 42.5 µM].
In the case of `O=S(=O)(O)c1ccc(N=Nc2c(O)ccc3ccccc23)cc1`, the “activation” value is reported as -4.39%.
With `O=C1CCCCCCCCCCCCCCCO1` the “activation” value was -2.65%.
`CC/C=C\CCCCCO` was tested, and the “activation” value was 0.562%.
`Cc1cccc2cccnc12` was tested, and the “activation” value was 1.04%.
In the case of `COc1cccc(OC)c1C(=O)O`, the “activation” value is reported as -1.42%.
`O=C(/C=C/c1ccc(O)c(O)c1)O[C@@H](C(=O)O)[C@@H](OC(=O)/C=C/c1ccc(O)c(O)c1)C(=O)O` was tested, and the “activation” value was 1.83%.
`CCc1ccc(Br)cc1` was tested, and the “activation” value was 0.174%.
For `CCCCOC(=O)CC`, the “activation” value was 0.717%.
In the case of `CCCC(=O)OCCc1ccccc1`, the “activation” value is reported as -0.422%.
